Assay [1] deals with Gonadotropin-releasing hormone receptor (Homo sapiens) (UniProt P30968). Nature of the assay: Human gonadotropin-releasing hormone receptor (GnRHR) small molecule agonists, calcium flux assay in GnRHR-HEK293 cells (AID 1920063). Also: nearly all actives have a fitted effect of over 35% in size. Summed up: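 HEK293 cells stably expressing human GnRHR were plated 18 h at 37 °C, loaded with calcium dye 1 h at 37 °C, then given compound in agonist mode; fluorescence (Ex/Em 480/540) read kinetically for 3 min at 1 s intervals.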
(In general: Calcium assays in cells follow changes in intracellular calcium, usually with a dye or a luminescent sensor.)

Assay [2] deals with KiSS-1 receptor (Homo sapiens) (UniProt Q969F8). Nature of the assay: Human kisspeptin (KISS1R) small molecule agonists, calcium flux assay in KISS1R-HEK293 cells (AID 1920064; active = well fitted activation curve with a large enough effect in the repeat runs). Summed up:
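HEK293 cells stably expressing human KISS1R were plated 18 h at 37 °C, loaded with calcium dye for 1 h at 37 °C, then given compound by pin tool. Fluorescence (Ex/Em 480/540) was read kinetically for 3 min.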

Assay [3] is described as follows: G protein-coupled receptor (GPCR) small molecule agonists, calcium flux assay: HEK293 wild type cell line counter screen (AID 1920065). Summed up: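 Cells were plated and cultured 18 h at 37 C/5% CO2, then loaded with calcium dye for 1 h at 37 C. Compounds in DMSO were pin-transferred in agonist mode, and fluorescence (Ex/Em 480/540) was read kinetically for 3 min at 1 s intervals.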

Assay [4] in a line: p53 small molecule agonists, cell-based qHTS assay (AID 1963582; active = well fitted activation curve with a large enough effect in the signal ratio in the repeat runs, not every such curve was filed as active; the % refers to the signal ratio). Summed up: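 p53RE-bla beta-lactamase reporter cells rested 5 h at 37 C/5% CO2, then received compounds in DMSO by pin transfer and were incubated 16 h at 37 C. LiveBLAzer B/G FRET substrate was loaded for 2 h at room temperature before fluorescence reading.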
(In general: qHTS replaces the single test concentration by a dilution series.)

Assay [5] is described as follows: cAMP Responsive Elements (CRE) small molecule agonists, cell-based qHTS assay (AID 1963590). Also: potency is read from the fitted curve at half-maximal effect. Summed up:
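CRE-bla HEK 293T cells in DMEM with 10% dialyzed FBS, NEAA, pyruvate and 25 mM HEPES were plated 18 h at 37 C/5% CO2, then exposed to compounds in DMSO for 3 h before LiveBLAzer B/G FRET substrate addition.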

Assay [6] in a line: cAMP Responsive Elements (CRE) small molecule antagonists, cell-based qHTS assay (AID 1963591; active = well fitted inhibition curve with a large enough effect in the signal ratio in the repeat runs, not every such curve was filed as active; the % refers to the signal ratio). Summed up: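 CRE-bla HEK293T cells were plated 18 h at 37 °C/5% CO2, pinned with compound in DMSO, then stimulated with NKH477 at 0.25 uM final for 3 h. LiveBLAzer B/G FRET substrate was added and plates incubated 2 h at room temperature.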
The nature of assay [7]: p53 small molecule agonists, cell-based qHTS assay: qHTS cell viability counter screen (AID 1963581). Also: nearly all actives have a fitted effect of over 45% in size. Summed up: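 p53RE-bla HCT-116 cells were exposed to compounds for 16 h at 37 C; after the beta-lactamase FRET read in the same wells, CellTiter-Glo was added and luminescence (intracellular ATP) read after 30 min at room temperature.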
Assay [8] has as its target 5-hydroxytryptamine receptor 2A (Homo sapiens) (UniProt P28223). Nature of the assay: 5-hydroxytryptamine receptor 2A (HTR2A) small molecule antagonists, cell-based qHTS assay (AID 1963586). Also: nearly all actives have a fitted effect of over 45% in size. Summed up:
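Antagonist-mode intracellular calcium assay: DOI (4 nM) added after 5 min compound pre-incubation at room temperature to dye-loaded HTR2A-CHO cells. Fluorescence followed for 3 min, sampled every second.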

Assay [9] shares this target. The assay is described as follows: 5-hydroxytryptamine receptor 2A (HTR2A) small molecule agonists, cell-based qHTS assay (AID 1963587). Also: nearly all actives have a fitted effect of over 30% in size. Summed up:
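Kinetic calcium-flux fluorescence (2 min, 1 sec intervals) after compound addition in agonist mode. HTR2A-CHO cells were cultured 18 h, then dye-loaded 1 h at 37 C.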

Assay [10] deals with Muscarinic acetylcholine receptor M1 (Homo sapiens) (UniProt P11229). The assay is described as follows: Cholinergic receptor muscarinic 1 (CHRM1) small molecule agonists, cell-based qHTS assay (AID 1963589). Also: nearly all actives have a fitted effect of over 35% in size. Summed up: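 CHO cells stably expressing human CHRM1, seeded 18 h at 37 C/5% CO2, dye-loaded 1 h at 37 C, then given compound in agonist mode; intracellular calcium fluorescence read kinetically at 1 s intervals. Fifteen concentrations, three independent runs.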

In assay [11] the target is Beta-2 adrenergic receptor (Homo sapiens) (UniProt P07550). Nature of the assay: Adrenergic beta2 receptor (ADRB2) small molecule antagonists, cell-based qHTS assay (AID 1963592). Also: nearly all actives have a fitted effect of over 50% in size. Also: potency is read from the fitted curve at half-maximal effect. Summed up:
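Cells (CHO, stable ADRB2 overexpression) incubated 18-20hr at 37C; compounds added from DMSO; agonist mix (1nM isoproterenol, 100uM IBMX, 25uM Ro-20-1724) added; 0.5hr RT; d2-cAMP and anti-cAMP-cryptate added; 1hr RT; 665/615 nm read.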

Assay [12] has as its target D(2) dopamine receptor (Homo sapiens) (UniProt P14416). Nature of the assay: Dopamine D2 receptor (DRD2) small molecule agonists, cell-based qHTS assay (AID 1963594). Also: nearly all actives have a fitted effect of over 35% in size. Summed up: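 cAMP accumulation in DRD2-HEK293 cells measured by HTRF after 1 h detection; compounds added 10 min before NKH477 (200nM […]) forskolin-analogue stimulation, 30 min at room temperature, with Ro20-1724 present at 0.1 mM final.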

Assay [13] has the same target. The assay is described as follows: Dopamine D2 receptor (DRD2) small molecule antagonists, cell-based qHTS assay (AID 1963595; active = well fitted inhibition curve with a large enough effect in the signal ratio in the repeat runs, with a control signal flat; the % refers to the signal ratio; also: potency is read from the fitted curve at half-maximal effect). Summed up: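 Cells were plated and grown for 24 h at 37 °C. Ro20-1724 (0.1 mM final) went in first, then compound for 10 min. NKH477 (200 nM) with quinpirole (12 nM) followed for 30 min at RT, then HTRF detection reagents for 1 h.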
Assay [14] deals with Muscarinic acetylcholine receptor M1 (Homo sapiens) (UniProt P11229). Nature of the assay: Cholinergic receptor muscarinic 1 (CHRM1) small molecule antagonists, cell-based qHTS assay (AID 1963588). Also: nearly all actives have a fitted effect of over 40% in size. Summed up: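 CHRM1-CHO calcium-flux assay, antagonist mode. Cells were seeded 18 h, dye-loaded 1 h at 37 C and given compound for 5 min at RT, then acetylcholine was added at 50nM. FDSS fluorescence was read 3 min; 15 concentrations, three runs.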

A short description of assay [15]: p53 small molecule agonists, cell-based qHTS assay with human liver microsomes (AID 1963577).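 Also: p53 response element beta-lactamase reporter cells with liver microsomes plus NADPH.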 Summed up: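 Steps: plate p53RE-bla cells, incubate 5 h at 37 C; add compound in DMSO; add microsomes (0.5 mg/mL final) and NADPH (0.5 mg/mL final); incubate 16 h at 37 C; add LiveBLAzer, 2 h RT; read fluorescence.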
A short description of assay [16]: p53 small molecule agonists, cell-based qHTS assay with rat liver microsomes: qHTS cell viability counter screen (AID 1963580). Also: nearly all actives have a fitted effect of over 45% in size. Summed up: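 HCT-116 p53RE-bla, 4,000 cells/well, 5 h pre-incubation; cpd + rat liver microsomes 0.5 mg/mL + NADPH 0.5 mg/mL (final); 16 h, 37 C; CellTiter-Glo, 30 min RT; luminescence.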
The target in assay [17] is Beta-2 adrenergic receptor (Homo sapiens) (UniProt P07550). Nature of the assay: Adrenergic beta2 receptor (ADRB2) small molecule agonists, cell-based qHTS assay (AID 1963593).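 Also: CHO cells stably overexpressing human ADRB2.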 Summed up:
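CHO cells stably over-expressing ADRB2 were plated overnight at 37C, then dosed with compounds plus a stimulation mix containing 100uM IBMX and 25uM Ro-20-1724 for 0.5hr at room temperature. cAMP was measured by HTRF competition, 1hr.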

A short description of assay [18]: p53 small molecule agonists, cell-based qHTS assay with rat liver microsomes (AID 1963578). Summed up: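 Metabolic activation is supplied by rat liver microsomes with NADPH (each 0.5 mg/mL final). p53RE-bla cells incubate with compound 16 h at 37 C; reporter activity is measured by LiveBLAzer fluorescence.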
The nature of assay [19]: p53 small molecule agonists, cell-based qHTS assay with human liver microsomes: qHTS cell viability counter screen (AID 1963579). Also: nearly all actives have a fitted effect of over 45% in size. Summed up: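 After the 460/530 nm beta-lactamase read, CellTiter-Glo was added to the same wells and luminescence measured after 30 min at room temperature, giving viability of p53RE-bla cells treated 16 h with compounds plus microsomes and NADPH.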

Records with an inconclusive call do not appear. Activity calls are given as the source filed them. Unless noted, calls follow the shape of the full dose curve.

Beta-2 adrenergic receptor (Homo sapiens), sequence (P07550 whole entry, looked up): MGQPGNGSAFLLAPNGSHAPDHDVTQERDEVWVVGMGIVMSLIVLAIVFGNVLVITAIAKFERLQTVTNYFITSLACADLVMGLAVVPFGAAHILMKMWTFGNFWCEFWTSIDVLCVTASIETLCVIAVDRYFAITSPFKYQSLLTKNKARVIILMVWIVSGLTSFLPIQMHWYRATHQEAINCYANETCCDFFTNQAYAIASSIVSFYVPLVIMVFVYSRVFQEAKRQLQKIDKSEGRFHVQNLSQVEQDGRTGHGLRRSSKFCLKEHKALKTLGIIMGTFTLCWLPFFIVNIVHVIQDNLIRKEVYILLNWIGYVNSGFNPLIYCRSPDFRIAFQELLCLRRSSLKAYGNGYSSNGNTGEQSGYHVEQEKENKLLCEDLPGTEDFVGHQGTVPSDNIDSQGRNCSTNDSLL
KiSS-1 receptor (Homo sapiens), sequence (Q969F8 whole entry, looked up): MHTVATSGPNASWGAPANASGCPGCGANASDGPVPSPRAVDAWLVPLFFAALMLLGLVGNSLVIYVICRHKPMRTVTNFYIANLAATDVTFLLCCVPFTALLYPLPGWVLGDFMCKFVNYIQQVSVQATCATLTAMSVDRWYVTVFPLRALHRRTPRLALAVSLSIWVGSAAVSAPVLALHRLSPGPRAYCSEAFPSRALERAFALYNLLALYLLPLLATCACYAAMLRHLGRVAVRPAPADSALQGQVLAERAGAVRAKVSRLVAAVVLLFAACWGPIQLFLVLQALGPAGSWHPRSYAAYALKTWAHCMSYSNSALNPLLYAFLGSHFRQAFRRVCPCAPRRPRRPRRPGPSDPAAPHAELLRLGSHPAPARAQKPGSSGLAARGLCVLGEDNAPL
Muscarinic acetylcholine receptor M1 (Homo sapiens), sequence (P11229 whole entry, looked up): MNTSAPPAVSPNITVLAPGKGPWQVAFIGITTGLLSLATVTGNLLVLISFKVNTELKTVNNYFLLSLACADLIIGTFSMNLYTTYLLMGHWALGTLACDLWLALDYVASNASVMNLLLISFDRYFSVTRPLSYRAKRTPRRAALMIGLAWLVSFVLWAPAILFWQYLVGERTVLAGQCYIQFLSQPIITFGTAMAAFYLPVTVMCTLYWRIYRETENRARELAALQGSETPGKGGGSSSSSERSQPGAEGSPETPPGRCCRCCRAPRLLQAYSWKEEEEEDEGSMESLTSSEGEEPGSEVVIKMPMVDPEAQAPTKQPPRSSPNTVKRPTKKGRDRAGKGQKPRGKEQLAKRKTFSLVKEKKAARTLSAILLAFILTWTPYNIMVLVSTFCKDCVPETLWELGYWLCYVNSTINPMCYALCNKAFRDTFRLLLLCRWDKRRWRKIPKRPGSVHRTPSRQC
Gonadotropin-releasing hormone receptor (Homo sapiens), sequence (P30968 whole entry, looked up): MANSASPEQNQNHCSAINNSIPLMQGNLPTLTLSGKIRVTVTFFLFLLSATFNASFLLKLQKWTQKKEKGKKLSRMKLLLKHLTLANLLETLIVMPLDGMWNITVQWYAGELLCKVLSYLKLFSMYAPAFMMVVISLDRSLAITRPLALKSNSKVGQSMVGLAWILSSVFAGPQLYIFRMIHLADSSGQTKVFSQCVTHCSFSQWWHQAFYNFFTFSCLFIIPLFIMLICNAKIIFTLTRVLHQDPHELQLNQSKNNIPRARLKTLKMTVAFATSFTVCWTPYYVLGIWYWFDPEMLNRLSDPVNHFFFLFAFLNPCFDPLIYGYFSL
5-hydroxytryptamine receptor 2A (Homo sapiens), sequence (P28223 whole entry, looked up): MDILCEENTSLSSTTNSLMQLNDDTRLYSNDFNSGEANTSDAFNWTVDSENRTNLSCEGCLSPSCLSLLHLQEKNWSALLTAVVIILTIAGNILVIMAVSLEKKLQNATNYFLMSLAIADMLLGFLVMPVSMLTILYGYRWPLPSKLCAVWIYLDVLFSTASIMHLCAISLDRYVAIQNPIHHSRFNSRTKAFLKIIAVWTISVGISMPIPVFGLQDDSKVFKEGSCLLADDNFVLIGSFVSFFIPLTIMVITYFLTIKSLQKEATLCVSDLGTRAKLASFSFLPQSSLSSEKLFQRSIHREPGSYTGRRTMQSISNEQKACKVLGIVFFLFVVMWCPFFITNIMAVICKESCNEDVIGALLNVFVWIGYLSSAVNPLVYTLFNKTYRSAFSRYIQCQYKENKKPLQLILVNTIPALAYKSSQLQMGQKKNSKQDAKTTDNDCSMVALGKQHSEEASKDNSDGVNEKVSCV
D(2) dopamine receptor (Homo sapiens), sequence (P14416 whole entry, looked up): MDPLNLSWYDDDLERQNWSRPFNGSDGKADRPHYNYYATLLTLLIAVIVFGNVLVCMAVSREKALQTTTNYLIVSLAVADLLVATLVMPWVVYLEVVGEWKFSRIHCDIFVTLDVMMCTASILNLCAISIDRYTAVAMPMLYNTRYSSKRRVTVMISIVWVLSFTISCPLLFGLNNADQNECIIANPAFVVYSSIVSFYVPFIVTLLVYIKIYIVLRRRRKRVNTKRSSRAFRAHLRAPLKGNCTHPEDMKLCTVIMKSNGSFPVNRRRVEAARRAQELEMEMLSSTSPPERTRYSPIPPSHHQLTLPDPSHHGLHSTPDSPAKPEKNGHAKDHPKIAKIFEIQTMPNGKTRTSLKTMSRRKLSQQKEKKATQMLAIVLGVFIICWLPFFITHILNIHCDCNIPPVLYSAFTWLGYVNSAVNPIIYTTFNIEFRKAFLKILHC

As to `CNCCCN1c2ccccc2CCc2ccccc21`, the Potency entry in assay [1], in assay [2], in assay [3], in [4], in [5] and in assay [6] was “inactive” throughout.
With `CC(C)c1nnc2ccc(-c3ocnc3-c3cc(F)ccc3F)cn12`, the Potency result in [1], in [2], in assay [3], in assay [7], in [4] and in [8] was “inactive” each time. Besides, the Potency result in assay [9], in assay [10], in assay [11], in [12] and in assay [13] was “inactive” each time.
Regarding `CCOc1ccc2c(c1)C(C)CC(C)(C)N2` (centres undefined), the Potency result in assay [1], in assay [2], in [3], in assay [7], in assay [8] and in assay [9] was “inactive” throughout. In addition, the Potency entry in assay [14], in assay [10], in assay [5], in assay [11], in assay [12] and in assay [13] was “inactive” throughout.
Regarding `COc1cc2c(cc1OC)-c1cc(=Nc3c(C)cc(C)cc3C)n(C)c(=O)n1CC2`, the Potency entry in assay [1], in assay [2], in [15], in assay [16], in assay [7] and in assay [4] was “inactive” throughout. The Potency result in assay [8], in assay [9], in [10], in [11] and in assay [12] was “inactive” throughout. For the same molecule, the values for the Potency in assay [5] and in assay [13] were 4.22 µM (active) and 15 µM (active), respectively.
As for `C[N+]1(C)CCC(OC(=O)C(O)(c2ccccc2)C2CCCC2)C1` (centres undefined), the Potency entry in [1], in assay [2], in [3], in assay [7], in assay [4] and in [8] was “inactive” each time. For the same molecule, the Potency entry in assay [10], in assay [6], in [11], in assay [12] and in assay [13] was “inactive” each time.
For `COc1cc(Cc2cnc(N)nc2N)cc(OC)c1OC`, the Potency result in [1], in assay [2], in assay [3], in assay [7], in [4] and in assay [8] was “inactive” throughout. Also, the Potency result in assay [9], in assay [14], in assay [10], in [5], in assay [6] and in assay [11] was “inactive” throughout. In addition, the Potency entry in assay [17], in [12] and in assay [13] was “inactive” throughout.
Regarding `CC(=O)Nc1cccc(N)c1`, the Potency result in [1], in assay [2], in assay [15], in [18], in assay [19] and in [4] was “inactive” throughout. For the same molecule, the Potency entry in assay [8], in [9], in assay [14], in [10], in [5] and in assay [6] was “inactive” in each case. In addition, the Potency result in [11] and in assay [12] was “inactive” in each case.
Take `CN1CCN(C2=Nc3cc(Cl)ccc3Nc3ccccc32)CC1`: the Potency result in assay [1], in assay [2], in assay [3], in assay [7], in assay [5] and in assay [6] was “inactive” each time. Further, the Potency entry in [11] was “inactive”.
`CN(C)C(=O)C(CCN1CCC(O)(c2ccc(Cl)cc2)CC1)(c1ccccc1)c1ccccc1`: the Potency entry in [1], in assay [2], in assay [3], in assay [7], in assay [4] and in assay [6] was “inactive” in each case. The Potency entry in assay [12] and in assay [13] was “inactive” each time. For the same molecule, the Potency in assay [11] was 11.9 µM (active).
Regarding `NCCCC(O)(P(=O)(O)O)P(=O)(O)O`, the Potency entry in assay [1], in assay [2], in [3], in [7], in assay [4] and in assay [5] was “inactive” throughout. Besides, the Potency result in assay [11], in [17], in assay [12] and in [13] was “inactive” in each case.
In the case of `CN(C)C(=N)N=C(N)N`, the Potency entry in [1], in [2], in assay [3], in assay [7], in assay [4] and in assay [5] was “inactive” in each case. Also, the Potency result in [6], in assay [11], in assay [17], in assay [12] and in assay [13] was “inactive” each time.
